# Data reported in PubChem BioAssay AID652054 (National Center for Advancing Translational Sciences (NCATS), 2013).
# Screen size: about 360,000 compounds; about 9,100 (2.5%) were called active. About 4% were inconclusive and are not listed. Only a selection was taken, and actives are over-represented in it overall. Unmarked numbers belong to inactive results. Cut-off read from the data, not from the text of the source: active = max response below about -50%; inconclusive = no clear call, values can overlap the other calls; inactive = above that.
# Target: D(3) dopamine receptor (Homo sapiens) (UniProt P35462)
# Assay: qHTS of D3 Dopamine Receptor Antagonist: qHTS
# Details: D3R cells, DiscoveRx beta-arrestin luminescence, antagonist mode; stronger effect = lower value
# In short: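 Cells plated overnight at 1500 cells/well, then exposed to library compounds with dopamine controls for 90 minutes at 37 degrees C. DiscoveRx reagent added for 30–60 minutes at room temperature; luminescence read, quantitative HTS format.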
# % is set by controls: 0 for no effect and ±100 for the full control effect.
# Chain of D(3) dopamine receptor (Homo sapiens) (P35462 whole entry, looked up): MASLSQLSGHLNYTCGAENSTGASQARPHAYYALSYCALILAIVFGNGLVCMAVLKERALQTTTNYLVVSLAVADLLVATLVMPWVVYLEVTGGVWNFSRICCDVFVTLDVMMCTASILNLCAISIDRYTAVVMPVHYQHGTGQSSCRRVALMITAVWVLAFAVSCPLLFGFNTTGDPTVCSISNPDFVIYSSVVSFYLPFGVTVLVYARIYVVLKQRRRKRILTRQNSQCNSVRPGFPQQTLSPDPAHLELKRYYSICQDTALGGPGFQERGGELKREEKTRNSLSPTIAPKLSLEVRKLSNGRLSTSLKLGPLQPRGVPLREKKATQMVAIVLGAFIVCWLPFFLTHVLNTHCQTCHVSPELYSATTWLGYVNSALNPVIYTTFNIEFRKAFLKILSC
row,Structure (SMILES),"max response, negative = inhibition"
1,CC1CCCN(CC(=O)Nc2cc(Cl)ccc2Oc2ccccc2)C1 (stereo not drawn),0.948%
2,COc1ccc(-c2nc(CS(=O)(=O)CC(=O)NCc3cccc(Br)c3)c(C)o2)cc1,8.07%
3,COc1ccccc1N1CCN(c2ccc([N+](=O)[O-])nc2)CC1,5.81%
4,CC(=O)Nc1ccc(CNc2nc(NCCN(C)C)nc3cc(-c4ccccc4)sc23)cc1,-24.6%
5,CCCCCNC(=O)C1C(=O)Nc2ccccc2C(=O)N1C(C)(C)C (stereo not drawn),-19.2%
6,CC(=O)c1cccc(S(=O)(=O)N2CCC(n3nnc4cc(F)ccc43)CC2)c1,-14.5%
7,CN(C)C(=O)c1cccn(Cc2cccc(C(F)(F)F)c2)c1=O,22.1%
8,COC(=O)CNC(=O)c1ccccc1[N+](=O)[O-],16.4%
9,Cc1cc(C#N)c(SCC(N)=O)nc1-c1ccc(F)cc1,9.54%
10,CCC(=O)c1ccc(OCC(O)CN2C(=O)NC(C)(C)C2=O)cc1 (stereo not drawn),0%
11,Cc1ccc(C(NC(=O)C2CCN(CCOc3ccc(Cl)cc3Cl)CC2)c2ccccn2)cc1 (stereo not drawn),-3.28%
12,CCOC(=O)C1=C(c2ccc(OC)cc2)C(=O)c2ccccc2C1=O,-64% (active)
13,COc1ccc(NC(=O)NC2CC3CCCC(C2)N3Cc2ccccc2)cc1 (stereo not drawn),-65.9% (active)
14,FC(F)(F)C1CCCN(c2nsc3ccccc23)C1 (stereo not drawn),-81.7% (active)
15,CC(C)Oc1cc(F)ccc1-c1cc(C(=O)Nc2cccc(Cl)c2)[nH]n1,0%
16,Cc1cccc(N(C)C(=O)c2cc3c(=O)[nH]c4ccc(C)cc4c3s2)c1,-15.8%
17,Cc1nccn1-c1ccc(NC(=O)[C@H]2O[C@@H](n3ccc(=O)[nH]c3=O)[C@H](O)[C@@H]2O)cc1,23.4%
18,COc1ccc(CC(=O)NCC(=O)N/N=C/c2cc(Br)ccc2OC)cc1,20.7%
19,Cc1cc2oc(=O)cc(CN(C)Cc3ccccc3)c2cc1Cl,9.91%
20,C[N+](C)(C)CCNC(=O)c1c[nH]c2ccccc12,0%
21,OC(c1ccc(Cl)c(F)c1)c1ncc(-c2ccccc2Cl)[nH]1 (stereo not drawn),-18%

row,Structure (SMILES),"max response, negative = inhibition"
1,CCCC(=O)C1CCN(Cc2ccccc2)CC1,-29.3%
2,Cc1ccc(OCC(O)CN2CCN(CC(O)COc3ccc(C)cc3Cl)CC2)c(Cl)c1 (stereo not drawn),-59.6% (active)
3,O=C(Nc1ccc(Cl)cc1)C1Cc2c(-c3ccc4c(c3)OCO4)ccnc2O1 (stereo not drawn),-10.5%
4,O=C(COc1cccc(-n2cnnn2)c1)NCCC1=CCCCC1,-5.35%
5,CCCCc1c(-c2ccc(Cl)cc2)ncn1CCc1ccccc1OC,71.4%
6,CC(C)(C)N(CC#CCC(O)(c1ccccc1)C1CCCC1)CCO (stereo not drawn),11.7%
7,O=C1C2CCCN2C(=O)N1CCCCN1CCN(c2cccc(C(F)(F)F)c2)CC1 (stereo not drawn),-115% (active)
8,O=C(Nc1ccc(F)cc1)c1ccc(S(=O)(=O)NCc2cccnc2)cc1,8.92%
9,Nc1nc2c(ncn2[C@@H]2O[C@H](CNS(=O)(=O)N3CCc4ccccc4C3)[C@@H](O)[C@H]2O)c(=O)[nH]1,4.77%
10,CN(C)CCN1CCN(c2cc(-c3cccc(Cl)c3)nc3ccnn23)CC1,-22%
11,COc1ccc(Nc2oc(-c3ccccc3Cl)nc2C#N)cc1,-54.1% (active)
12,Cc1[nH]c2ccccc2c1C(=O)CN1CC(C)CC(C)C1 (stereo not drawn),-3.3%
13,N#Cc1nc(N)nc(N(c2ccccc2)c2ccccc2)n1,-74% (active)
14,O=[N+]([O-])c1ccc(CN2CC(N3CC=CC3)CS2(=O)=O)cc1 (stereo not drawn),9.3%
15,COc1ccc(CNC(=O)C[C@H]2C[C@H](C(=O)N3CCOCC3)[C@@]3(CCC4CCCC4)c4[nH]c5ccc(Cl)cc5c4CCN3C2=O)cc1OC,-63% (active)
16,COc1ccc(CN2CC(C(=O)NCCN3CCN(c4ccccc4F)CC3)CC2=O)cc1 (stereo not drawn),-22.6%
17,C=CCC[C@@H](CCCCC)OC(=O)/C=C/[C@@H](O)[C@H](O)C[C@H](O)CC=C,5.67%
18,O=C(O)c1ccc(/C=C2\SC(=S)N(NC(=O)c3ccc(Br)cc3)C2=O)cc1,-21.3%
19,CC1=C(C(=O)N2CCOCC2)CC(CC(=O)NCc2cccs2)C(=O)N1CCCN1CCCC1=O (stereo not drawn),0%
20,Clc1ccc(-n2nnnc2-c2cnc(-c3ccccn3)nc2-c2cccs2)cc1,-60.1% (active)
21,CC1(C(=O)NS(=O)(=O)C2CC2)CCCN(C(=O)CSc2ccccc2)C1 (stereo not drawn),0%

row,Structure (SMILES),"max response, negative = inhibition"
1,CCc1ccc2c(c1)NC(=O)C2(C)Cc1ccc(OC(F)(F)F)cc1 (stereo not drawn),16.6%
2,CN1CCN(c2ccncc2S(=O)(=O)N2CCCC2)CC1,22.6%
3,O=C(c1ccc(CS(=O)Cc2ccccc2Cl)o1)N1CCN(c2ccccc2)CC1 (stereo not drawn),2.17%
4,O=C(NC(=S)N1CCc2ccccc21)c1ccco1,-1.16%
5,C=CCOc1cccc(C2C(C(=O)c3ccc(C)o3)=C(O)C(=O)N2CCN2CCOCC2)c1 (stereo not drawn),0.324%
6,CCCc1nc2ccccc2n1C(C)C(=O)NC(C)(C)C (stereo not drawn),-12.7%
7,Cc1nc(C(F)(F)F)ccc1C(=O)N1CCC1(C)C(=O)NS(=O)(=O)c1ccccc1Cl (stereo not drawn),-15.5%
8,Cn1ncc([N+](=O)[O-])c1C(=O)Nc1cc(Cl)ccc1Cl,0%
9,COc1ccc(-c2cc(NC(C)=O)c3ncc(-c4cc(OC)c(OC)c(OC)c4)n3c2)cn1,30.1%
10,O=C(Cc1ccc([N+](=O)[O-])cc1)NCCS(=O)(=O)N1CCN(c2ccccc2)CC1,3.87%
11,CS/C(=C\C(=O)c1ccco1)Nc1ccccc1Cl,0.757%
12,OC(c1ccccc1)(c1ccccc1)C1CCN(CCCOc2ccccc2)CC1,-8.6%
13,COc1cccc(-c2cnc3c(NC(C)=O)cc(-c4cccc(NC(C)=O)c4)cn23)c1,43.1%
14,Cn1c(C(=O)NCCCN2CCN(c3cccc(Cl)c3)CC2)cc2c(=O)n(C)c3ccccc3c21,-103% (active)
15,COc1ccc(OC)c(C(=O)NC2CCCc3c2cnn3-c2cc(C)cc(C)c2)c1 (stereo not drawn),57.4%
16,COc1ccc(S(=O)(=O)N[C@@H]2C=C[C@@H](CC(=O)N3CCc4ccccc4C3)O[C@@H]2CO)cc1,-0.0851%
17,O=S1(=O)CC(N2CCN(Cc3ccccc3F)CC2)CN1Cc1cn(Cc2ccccc2)nn1 (stereo not drawn),0%
18,O=C(NCc1ccc2c(c1)OCO2)C12CC3CC(CC(C3)C1)C2,10.5%
19,CN1CCC[C@@H]1CCO[C@](C)(c1ccccc1)c1ccc(Cl)cc1,-107% (active)
20,Cn1c(=O)c2cc(NC(=O)NCCc3cccs3)ccc2n1Cc1cccc(C(F)(F)F)c1,18.7%
21,O=C(COC(=O)CCc1c[nH]c2ccccc12)Nc1cccc(Cl)c1,-6.82%

row,Structure (SMILES),"max response, negative = inhibition"
1,CCN1C(=O)[C@H]2[C@@H](c3ccccc3)N[C@]3(CCCN(Cc4ccc(C)cc4)C3=O)[C@H]2C1=O,-7.93%
2,COCCNc1ncnc2c1ncn2[C@H]1CN(CCN2CCOCC2)C[C@@H](CO)O1,-14.7%
3,Cn1nccc1C(=O)N1CCCC(C(=O)c2ccc(Oc3ccccc3)cc2)C1 (stereo not drawn),22.9%
4,CC1(C(=O)Nc2cccc3c2CCCC3)CCN1C(=O)CCc1ccc(Cl)cc1Cl (stereo not drawn),9.05%
5,COc1ccc(C(=O)N2CCCCC2c2cc(C(=O)Nc3ccc(F)c(Cl)c3)no2)cc1 (stereo not drawn),-6.17%
6,OCCc1ccc(NCCc2ccco2)cc1,11.1%
7,CCN(CC)CCN(C(=O)c1cccc([N+](=O)[O-])c1)c1nc2ccc(OC)cc2s1,8.97%
8,CCOc1ccc2[nH]c(=O)c(CN(CCCO)C(C)=O)cc2c1,3.99%
9,COCCN1CCN(C(=O)c2cc(COc3ccc(F)cc3Cl)on2)CC1,-9.58%
10,COc1ccc(C(CNC(=O)COc2ccccc2OC)N2CCCCC2)cc1 (stereo not drawn),-53.8% (active)
11,CN1CCN(C(=O)c2ccc(NC(=O)c3ccc(Br)o3)cc2)CC1,23.3%
12,Cc1cc2[nH]ncc2cc1NC(=S)NC(=O)c1ccccc1,-53.9% (active)
13,Cc1ccc(C(=O)C[n+]2cc(-c3ccccc3)n3c2CCCCC3)cc1,-4.64%
14,OC[C@@H]1CN(Cc2ccncc2)C[C@H](n2cnc3c(N4CCN(c5ccccc5)CC4)ncnc32)O1,3.87%
15,O=C(Nc1nnc([C@H]2C[C@H](O)[C@@H](CO)O2)s1)c1cccc(Cl)c1,-110% (active)
16,COc1ccc(NC(=O)[C@H](NC(=O)[C@@H]2Cc3ccccc3CN2)c2ccccc2)cc1,-97.8% (active)
17,CC1(C(=O)NS(=O)(=O)c2cccc(OC(F)F)c2)CCN1C(=O)COc1ccc(Cl)cc1 (stereo not drawn),0%
18,Cc1ccc(NC(=O)N2CCC(O)(c3cccnc3)CC2)cc1,1.47%
19,CCCCc1ccc(S(=O)(=O)NC(=O)C2(C)CCN2C(=O)c2c(C)noc2C)cc1 (stereo not drawn),0%
20,N#Cc1ccc(C(C(=O)NCc2ccccc2)n2c(=O)c(-c3ccco3)nc3ccccc32)cc1 (stereo not drawn),-4.27%
